Activity calls are given as the source filed them.
Tests used:
[1] = binders of probe aFSTL3 on microarray, primary screen, stem cell growth factor project, biochemical, small-molecule microarray, fluorescence 635/667 (AID 1064); settings: higher = more signal;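 also: measures binding of the biotinylated anti-FSTL3 antibody to printed compounds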
[2] = binders from COS7 lysate, DM2A8 probe, primary screen, torsin A project, cell lysate, small-molecule microarray, fluorescence 635/667 (AID 1065); settings: higher = more signal, COS7 lysate expressing mutant human TOR1A
[3] = binders of probe aFGF2 on microarray, primary screen, stem cell growth factor project, biochemical, small-molecule microarray, fluorescence 635/667 (AID 1067); settings: higher = more signal;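 also: measures binding of biotinylated aFGF2 protein to printed compounds on slides; z-score merges feature fluorescence and signal-to-noise across triplicate slides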
[4] = binders of probe aFGF10 on microarray, primary screen, stem cell growth factor project, biochemical, small-molecule microarray, fluorescence 635/667 (AID 1071); settings: higher = more signal;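 also: score merges 667 nm spot intensity and signal to noise from triplicate slides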
[5] = target: Neurogenic locus notch homolog protein 2 (Homo sapiens) (UniProt Q04721); test: Notch2 binders on small-molecule microarrays, primary screen, biochemical, small-molecule microarray, 635 nm fluorescence, stem cell growth factors (AID 1073); settings: Notch2 binding, higher = more signal
Neurogenic locus notch homolog protein 2 (Homo sapiens), sequence (Q04721 whole entry, looked up, canonical isoform): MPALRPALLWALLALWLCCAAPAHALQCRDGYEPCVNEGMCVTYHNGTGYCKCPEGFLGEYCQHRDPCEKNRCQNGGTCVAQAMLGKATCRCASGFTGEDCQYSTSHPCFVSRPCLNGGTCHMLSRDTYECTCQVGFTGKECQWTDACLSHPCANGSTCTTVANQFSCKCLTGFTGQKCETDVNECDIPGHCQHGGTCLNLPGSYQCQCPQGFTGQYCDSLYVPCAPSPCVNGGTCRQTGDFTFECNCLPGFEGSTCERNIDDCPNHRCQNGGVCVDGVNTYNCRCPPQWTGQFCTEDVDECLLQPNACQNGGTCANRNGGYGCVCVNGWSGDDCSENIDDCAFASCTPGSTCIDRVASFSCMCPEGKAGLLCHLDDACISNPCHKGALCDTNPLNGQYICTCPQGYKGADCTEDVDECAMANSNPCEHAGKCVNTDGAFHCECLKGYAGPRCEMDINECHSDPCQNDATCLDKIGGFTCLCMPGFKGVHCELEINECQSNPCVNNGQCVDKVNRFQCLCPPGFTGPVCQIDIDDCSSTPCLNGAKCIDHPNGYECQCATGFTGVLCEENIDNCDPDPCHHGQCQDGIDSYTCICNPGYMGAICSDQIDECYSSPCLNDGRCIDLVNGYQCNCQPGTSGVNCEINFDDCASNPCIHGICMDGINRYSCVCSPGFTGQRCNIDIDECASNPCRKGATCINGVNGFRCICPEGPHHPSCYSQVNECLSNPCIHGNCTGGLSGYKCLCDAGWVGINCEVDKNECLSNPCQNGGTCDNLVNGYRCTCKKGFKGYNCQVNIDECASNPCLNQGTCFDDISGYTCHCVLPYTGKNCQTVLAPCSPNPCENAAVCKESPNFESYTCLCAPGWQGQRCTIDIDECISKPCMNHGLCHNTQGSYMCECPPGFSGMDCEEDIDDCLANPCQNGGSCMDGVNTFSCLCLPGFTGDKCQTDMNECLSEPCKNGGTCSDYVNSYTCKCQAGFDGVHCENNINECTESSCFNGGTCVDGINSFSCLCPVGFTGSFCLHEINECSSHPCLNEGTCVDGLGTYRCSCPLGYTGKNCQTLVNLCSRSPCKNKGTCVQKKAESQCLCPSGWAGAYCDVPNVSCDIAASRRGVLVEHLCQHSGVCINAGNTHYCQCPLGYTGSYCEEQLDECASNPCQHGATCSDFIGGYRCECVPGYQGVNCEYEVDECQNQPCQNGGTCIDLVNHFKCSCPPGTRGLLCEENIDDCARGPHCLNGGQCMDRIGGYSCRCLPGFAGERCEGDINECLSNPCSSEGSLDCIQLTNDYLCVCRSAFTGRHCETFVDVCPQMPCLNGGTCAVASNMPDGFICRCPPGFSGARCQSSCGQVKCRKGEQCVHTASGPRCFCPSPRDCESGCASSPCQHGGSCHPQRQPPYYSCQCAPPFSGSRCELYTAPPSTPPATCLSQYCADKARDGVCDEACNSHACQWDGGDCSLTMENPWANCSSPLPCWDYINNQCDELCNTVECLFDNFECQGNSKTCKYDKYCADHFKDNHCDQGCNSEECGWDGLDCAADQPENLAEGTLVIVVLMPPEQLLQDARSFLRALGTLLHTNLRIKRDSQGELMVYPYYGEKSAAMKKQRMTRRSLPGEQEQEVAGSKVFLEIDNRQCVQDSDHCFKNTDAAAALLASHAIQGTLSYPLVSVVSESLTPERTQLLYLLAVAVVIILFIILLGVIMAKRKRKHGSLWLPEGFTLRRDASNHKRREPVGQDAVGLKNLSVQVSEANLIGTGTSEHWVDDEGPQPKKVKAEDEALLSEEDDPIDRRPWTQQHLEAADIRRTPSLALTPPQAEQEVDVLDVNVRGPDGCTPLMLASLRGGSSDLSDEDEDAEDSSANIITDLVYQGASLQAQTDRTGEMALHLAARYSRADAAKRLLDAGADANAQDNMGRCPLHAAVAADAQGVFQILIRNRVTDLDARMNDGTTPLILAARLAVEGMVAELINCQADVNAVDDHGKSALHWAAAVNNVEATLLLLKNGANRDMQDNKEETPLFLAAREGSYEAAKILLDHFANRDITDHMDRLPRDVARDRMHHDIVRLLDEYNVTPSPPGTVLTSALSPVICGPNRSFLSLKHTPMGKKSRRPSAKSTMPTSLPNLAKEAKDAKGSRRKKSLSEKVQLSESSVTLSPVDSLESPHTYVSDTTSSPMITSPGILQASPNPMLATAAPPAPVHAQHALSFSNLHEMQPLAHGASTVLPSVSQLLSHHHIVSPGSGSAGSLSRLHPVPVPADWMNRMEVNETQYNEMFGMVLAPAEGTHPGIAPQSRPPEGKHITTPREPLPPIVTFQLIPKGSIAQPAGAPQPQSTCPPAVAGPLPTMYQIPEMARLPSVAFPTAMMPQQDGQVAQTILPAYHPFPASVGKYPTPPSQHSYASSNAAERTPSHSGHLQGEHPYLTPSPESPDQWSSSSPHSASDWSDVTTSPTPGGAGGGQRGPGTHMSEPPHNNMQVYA

[6] = target: Pro-neuregulin-1, membrane-bound isoform (Homo sapiens) (UniProt Q02297); test: NRG1 binders on small-molecule microarrays, primary screen, psychiatric disease protein project, biochemical, small-molecule microarray, fluorescence 635/667 (AID 1075); settings: NRG1 binding, 635 nm fluorescence, higher = more signal;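 also: score combines 667 nm spot fluorescence with signal to noise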
Pro-neuregulin-1, membrane-bound isoform (Homo sapiens), sequence (Q02297 whole entry, looked up, the tested form may be a part, canonical isoform): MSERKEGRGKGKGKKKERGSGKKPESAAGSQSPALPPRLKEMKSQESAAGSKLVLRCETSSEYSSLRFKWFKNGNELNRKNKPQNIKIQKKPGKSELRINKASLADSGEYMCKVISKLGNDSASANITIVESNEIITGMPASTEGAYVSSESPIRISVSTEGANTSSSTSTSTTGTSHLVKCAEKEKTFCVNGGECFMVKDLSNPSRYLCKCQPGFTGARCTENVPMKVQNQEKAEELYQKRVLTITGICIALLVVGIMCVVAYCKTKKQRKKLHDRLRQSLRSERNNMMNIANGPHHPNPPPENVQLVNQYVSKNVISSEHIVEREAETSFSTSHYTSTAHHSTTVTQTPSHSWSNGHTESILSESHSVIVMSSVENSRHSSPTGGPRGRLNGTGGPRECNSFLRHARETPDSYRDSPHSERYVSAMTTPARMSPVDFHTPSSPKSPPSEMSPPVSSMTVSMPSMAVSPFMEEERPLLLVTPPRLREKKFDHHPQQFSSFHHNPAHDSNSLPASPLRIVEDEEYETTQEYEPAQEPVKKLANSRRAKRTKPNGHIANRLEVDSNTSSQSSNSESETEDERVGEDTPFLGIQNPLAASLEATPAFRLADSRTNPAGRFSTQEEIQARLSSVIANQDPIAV

[7] = tested on: Neuregulin-1 EGF-like domain; test: binders of neuregulin-1 EGF-like domain, primary screen, biochemical, small-molecule microarray, 635 nm fluorescence (AID 1081); settings: small-molecule microarray binding, higher = more signal;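 also: binding of the protein to compounds printed on small-molecule microarray slides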
[8] = FRG1 promoter luciferase signal modulators, primary screen, FRG1 inhibition for FSHD, cell-based, C2C12 myotubes, firefly/Renilla luciferase, luminescence (AID 1084); settings: higher = more signal, called active from +8 up or from −8 down
[9] = binders of probe aFST on microarray, primary screen, stem cell growth factor project, biochemical, small-molecule microarray, fluorescence 635/667 (AID 1086); settings: higher = more signal;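 also: score merges 667 nm fluorescence with signal-to-noise of each printed compound spot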
[10] = binders of probe aHhip on microarray, primary screen, stem cell growth factor project, biochemical, small-molecule microarray, fluorescence 635/667 (AID 1087); settings: higher = more signal;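 also: score merges spot fluorescence at 667nm with spot signal to noise ratio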

SMILES | composite z-score [1] | composite z-score [2] | composite z-score [3] | composite z-score [4] | composite z-score [5] | composite z-score [6] | composite z-score [7] | z-score [8] | composite z-score [9] | composite z-score [10]
CCOC(=O)C[C@H]1[C@H](OC(=O)Cc2ccc3c(c2)OCO3)[C@@H](NC(=O)c2ccc3ccccc3c2)c2cc(OCCCO)ccc2N1C(=O)c1ccccc1 | -0.397 | 0.0993 | -0.14 | 0.284 | 0.642 | 0.376 | 1.13 | 0.12 (inactive) | 0.254 | 0.0373
O=C1[C@H]2C=C(Br)[C@H](C[C@@H]2c2ccccc2)[C@@]12CO2 | -0.357 | 0.324 | -0.0265 | 0.328 | 0.299 | -0.406 | 0.57 | 1.36 (inactive) | 0.0322 | -0.0645
CCOC(=O)C[C@H]1[C@H](OC(=O)Cc2ccc3c(c2)OCO3)[C@@H](NC(=O)c2ccc(-c3ccccc3)cc2)c2cc(OCCCO)ccc2N1C(=O)c1ccc2ccccc2n1 | -0.472 | 0.783 | -0.131 | 0.228 | 0.399 | 0.281 | 0.167 | -4.52 (inactive) | 0.0972 | -0.236
CC(C)c1ccc(NN2C(C(O)C(c3ccccc3)c3ccccc3)C=CC3C(=O)N(c4ccccc4)C(=O)C32)cc1 (stereo not given) | -0.304 | -0.612 | 0.116 | 0.903 | 1.53 | 1.63 | 1.26 | 0.358 (inactive) | 1.25 | 0.452
COc1ccc(C(O)C2C=CC3C(=O)N(c4ccccc4)C(=O)C3N2Nc2ccccc2F)cc1OCc1ccccc1 (stereo not given) | 0.873 | -0.217 | 0.5 | 0.775 | 1.65 | 1.17 | 0.99 | 3.15 (inactive) | 1.1 | 0.0274
Cc1ccc(C(C)CC(O)C2C=CC3C(=O)N(c4ccccc4)C(=O)C3N2Nc2ccc([N+](=O)[O-])cc2)o1 (stereo not given) | -0.0729 | 0.123 | 0.0757 | 0.513 | 1.51 | 1.69 | 1.2 | 0.296 (inactive) | 1.51 | 0.0373
CC(C)C[C@H]1NC(=O)[C@@]23C(=O)N[C@@H](Cc4ccccc4)C2[C@H](C)[C@@]2(C)O[C@H]2C3/C=C/C/C=C\CNC(=O)[C@H](Cc2ccccc2)NC1=O (stereo not given in full) | -0.404 | 0.443 | -0.0973 | 0.307 | 0.349 | 1.04 | 0.976 | 0.688 (inactive) | 0.146 | -0.0994
C=C(CCCC)C(=O)CC[C@@H](OC(=O)c1cccnc1)c1ccc(CO)o1 | -0.45 | 0.0802 | -0.008 | 0.601 | 0.88 | 1.05 | 1.07 | -0.434 (inactive) | 0.391 | 0.122
COCCOC(=O)N1C(=O)[C@@]2(c3cc(C#CCCO)ccc31)[C@H](c1ccc(OCCO)cc1)N1[C@H](c3ccccc3)[C@H](c3ccccc3)OC(=O)[C@H]1[C@@H]2C(=O)N1CCN(c2ncccn2)CC1 | -0.204 | -0.0161 | -0.0972 | 0.281 | 1.33 | 0.317 | 1.23 | -0.37 (inactive) | 0.658 | 0.0274
CC1CC/C=C\[C@H]2OC34C=CCN(C(C)(C)C)C(=O)[C@H]3N(CCCCCCO)C(=O)[C@@H]4C2C(=O)O1 (stereo not given in full) | 0.237 | -0.153 | -0.149 | 0.0097 | -0.945 | 0.866 | 1.13 | -1.09 (inactive) | -0.222 | -0.0994
COCCOC(=O)N1C(=O)[C@@]2(c3cc(C#CC4(O)CCCCCC4)ccc31)[C@H](c1ccc(O)cc1)N1[C@H](c3ccccc3)[C@H](c3ccccc3)OC(=O)[C@H]1[C@@H]2C(=O)Nc1nc2ccccc2s1 | 1.87 | 0.186 | -0.045 | 0.769 | 1.15 | 1.15 | 1.02 | 1.41 (inactive) | 2.31 | 0.468
O=C1[C@H]2C=C(Br)[C@H](C[C@@H]2OCCCCO)[C@@]12CO2 | -0.441 | -0.199 | -0.116 | 0.0593 | 0.0769 | -0.434 | -0.0036 | -0.636 (inactive) | -0.241 | -0.0237
CCOC(=O)C[C@H]1[C@H](OC(=O)c2ccc(C(=O)c3ccccc3)cc2)[C@@H](NC(=O)c2ccc(-c3ccccc3)cc2)c2cc(OCCCO)ccc2N1C(=O)c1ccccc1 | -0.57 | -0.264 | -0.212 | 0.577 | 0.639 | 0.771 | 0.744 | 0.805 (inactive) | 0.319 | -0.164
COc1cc2c(cc1OC)CN(C(=O)[C@H]1[C@@H]3C(=O)O[C@@H](c4ccccc4)[C@@H](c4ccccc4)N3[C@@H](c3ccc(O)cc3)[C@]13C(=O)Nc1ccc(C#CCNC(N)=O)cc13)CC2 | -0.297 | 0.0737 | -0.0473 | 0.689 | -0.0344 | 0.404 | 0.37 | 0.297 (inactive) | 0.135 | 0.0854
CCOc1cc(C(O)C2C=CC3C(=O)N(c4ccccc4)C(=O)C3N2Nc2ccccc2)ccc1O (stereo not given) | 0.259 | 0.107 | 0.252 | 1.03 | 0.66 | 1.8 | 1.2 | 0.893 (inactive) | 0.771 | -0.189
CN(C)C(=O)[C@]1(Cc2ccccc2CN=[N+]=[N-])N=C(c2ccc(OCCCO)cc2)O[C@@H]1c1ccccc1CN=[N+]=[N-] | -0.0551 | 1.26 | 0.0858 | 1.18 | 1.43 | 0.559 | 1.27 | -1.45 (inactive) | 1.64 | -0.318
[N-]=[N+]=Nc1ccccc1C[C@]1(C(N)=O)N=C(c2ccc(OCCCO)cc2)O[C@H]1c1ccccc1 | 0.235 | 0.327 | 0.0931 | 0.373 | 0.361 | 1.82 | 1.22 | -3.01 (inactive) | 0.85 | -0.0237
COc1ccc(C(=O)Nc2cccc(CN3C(=O)[C@]4(O[C@H](CCO)[C@@H]([Si](C)(C)c5ccc(OC)cc5)[C@@H]4C)c4ccccc43)c2)cc1 | -0.442 | 0.193 | -0.102 | 0.285 | 0.484 | 0.621 | 1.09 | -3.19 (inactive) | 0.439 | -0.179
CCCCCC1=C2CNC(CCC)(C(=O)OC)C=C2C(C)C1=O (stereo not given) | 0.327 | 0.0422 | -0.0074 | 0.159 | 1.14 | 0.92 | 0.993 | 0.488 (inactive) | 0.21 | 1.96
COCCCNC(=O)[C@@]1(Cc2ccccc2)N=C(c2ccc(OCCCO)cc2)O[C@H]1c1ccccc1 | 0.743 | 1.2 | 0.298 | 0.155 | 0.82 | 1.38 | 1.33 | -1.4 (inactive) | 1.08 | 1.17
CN(C)C(=O)[C@]1(Cc2ccccc2N=[N+]=[N-])N=C(c2ccc(OCCCO)cc2)O[C@@H]1c1ccccc1 | 0.127 | 0.227 | 0.0901 | 0.071 | 1.31 | 1.78 | 1.13 | -2.65 (inactive) | 0.627 | -0.374
C=C(CCCC)/C(=C/C[C@@H](OC(C)=O)c1ccccc1OCCO)c1cnc2ccccc2c1 | 0.0298 | 1.08 | -0.0633 | -0.036 | 0.13 | 0.967 | 0.95 | -0.983 (inactive) | 0.0983 | 0.176
C=C(COC)/C(=C/C[C@@H](OC(C)=O)c1ccc(CO)o1)c1cnc2ccccc2c1 | -0.258 | 0.434 | 0.0472 | 1.11 | 1.65 | 1.02 | 1.04 | 0.527 (inactive) | 0.408 | 0.364
COc1cc2c(cc1O)C=[N+](Cc1cccc(OC(F)(F)F)c1)CC2 | -0.193 | 0.137 | -0.106 | -0.0214 | 0.457 | 0.529 | 0.544 | -0.886 (inactive) | -0.0596 | -0.374
COc1ccc([Si](C)(C)[C@@H]2[C@@H](CCO)O[C@]3(C(=O)N(Cc4ccc(N5C(=O)COc6ccccc65)cc4)c4ccccc43)[C@H]2C)cc1 | -0.0069 | 0.408 | -0.0474 | 1.24 | 1.18 | 1.01 | 1.17 | -2.74 (inactive) | 0.288 | 0.0373
